# From ChEMBL document CHEMBL3988442, “University of Dundee, Small-Polar-MMV Screening Library” (2021)
# Hit rate of the full screen: of about 66,000 compounds, about 960 (1.5%) showed an effect of 50% or more. The sample as a whole holds a higher share of strong results than the screen did.
# Tested on: Trypanosoma brucei
# Assay: Trypanosoma brucei 72 hour study
# Format: functional, organism-based
# Parameters: scale not given: in the data most compounds retested in dose-response had high values
SMILES,"Percent Effect (30 µM, 30.03 µM)","Percent Effect (30.3 µM, […])"
Cc1cc(O)c(OCC(=O)/N=c2\[nH]c(C)cs2)cn1,-14.8%,
COCCNC(=O)[C@H]1CN(Cc2csc(C)n2)C[C@H]2OCC[C@@H]12.O=C(O)C(F)(F)F.O=C(O)C(F)(F)F,-11.19%,
CN(Cc1ccc(N(C)C)cc1)C(=O)CSc1ccc(Br)cc1,,12.7%
Cc1nc(Cc2ccc(F)cc2)cc(C2COCCN2)n1.Cl (stereo not drawn),,101%
CN(Cc1ccco1)Cc1cncc2c1CCN(c1ncccn1)C2.Cl.Cl,54.64%,
Cc1ccc(C(=O)NCc2ccnc(C3CCCOC3)n2)s1 (stereo not drawn),,49.43%
CC1(C)CNC(=O)c2nc(-c3ccccc3)[nH]c2C1,-21.93%,
CNc1cc(C)nc(N2C[C@@H](C(=O)O)[C@H](C3CC3)C2)n1,-4.016%,
O=C(O)C(F)(F)F.O=C1COC2(CCN(CC3CC3)CC2)CN1c1ccsc1,,-336%
C1CCCN(CC2CCCN(Cc3noc(C4CC4)n3)C2)CC1 (stereo not drawn),,63.76%
CNCc1ccc([C@@H]2CN(C(C)=O)C[C@H]2C(N)=O)cc1.Cl,,-4.211%
COc1ccccc1CCN1CCCC(CN(C)Cc2c[nH]c(C)n2)C1 (stereo not drawn),9.173%,
Cn1cccc1C(O)CNS(=O)(=O)c1ccccc1Br (stereo not drawn),,101.8%
CN(C)C(=O)COC[C@]12COC[C@H]1CN(Cc1ccccc1)C2.O=C(O)C(F)(F)F,,-79.79%
COC(=O)C(CCSC)NC(=O)Cc1c(C)nn(-c2ccccc2)c1C (stereo not drawn),,100.4%
COc1ccc(Cn2c(C3CCNCC3)cc3cccnc32)cc1.Cl,,99.58%
Cc1c(C)n(-c2ccccn2)c2nc3c(c(N)c12)CCCCC3,-26.49%,
CC(C)c1ncc(-c2cc(C3CCC3)nc(N)c2C#N)cn1,17.32%,
Cc1ccc2c(c1)C(NCc1ccccn1)CC2 (stereo not drawn),31.05%,
CCOC(=O)C1CCCN(Cc2c[nH]nc2-c2cc3ccccc3o2)C1 (stereo not drawn),,15.89%
O=C(O)C(F)(F)F.O=C(O)C(F)(F)F.c1cc(CN2CC[C@@H]3[C@@H](CO[C@H]3CN3CCOCC3)C2)cs1,,-46.86%
Cc1nn(C)cc1CNCc1ccc(N(C)C)cc1,,-17.42%
COc1ccc(C2Nc3cc(Cl)ccc3C3=NCCN32)cc1CO (stereo not drawn),,83.77%
Cc1nccn1CCCn1cncc1-c1ccc2c(c1)CCC(C)N2C.Cl (stereo not drawn),,17.11%

SMILES,"Percent Effect (30 µM, 30.03 µM)","Percent Effect (30.3 µM, […])"
NC(=O)NC(=O)CCN(Cc1ccccc1)CC1CCOCC1,-38.3%,
Cc1occc1C(=O)NCC(=O)N(C)CCCOc1ccccc1,-44.45%,
O=C(CCc1ccco1)N1CCCC(n2cccn2)C1 (stereo not drawn),,12.32%
CCN1C(=O)CC[C@]12CC[C@@H](NC(=O)c1ccncc1F)CC2.O=C(O)C(F)(F)F,,5.821%
CCCC(=O)N(CCCN1CCOCC1)c1nc2c(C)ccc(Cl)c2s1.Cl,,71.42%
CCOc1ccc(Cl)cc1C1CCCCN1.Cl (stereo not drawn),-10.24%,
Nc1cc(C(=O)N2CCC(Oc3cccc(C(F)(F)F)c3)CC2)ccn1,,19.92%
Cn1cnnc1C1CCN(C(=O)c2cc(-c3ccccc3)on2)CC1,-50.55%,
COc1ccc(OCCc2cc(C3CNCCO3)nn2C)cc1 (stereo not drawn),,1.828%
CCN1CCCC(O)(c2nc(C)c(CCOc3ccc(F)cc3)s2)CC1 (stereo not drawn),,-11.99%
Cc1cc(C)nc(N2CCc3ccc(OC(F)F)cc3C2)n1,,70.84%
Cl.O=C(c1ccccc1F)N1CC2(CCNCC2)c2cc(Cl)ccc21,,-26.55%
O=C(Nc1nccs1)c1csc(NC2CCCC2)n1,93.86%,
O=C(NCCc1ccn(-c2ccc(F)cc2)n1)C1CCCO1 (stereo not drawn),,99.62%
CN(Cc1ccc(C#N)cc1)c1ncc(C(N)=O)cc1Cl,,12.46%
CC(C)NC(=O)N1CC[C@H]2N(C)CC[C@@]2(C(=O)Nc2cccnc2)CC1,,-97.82%
COCc1cccc(C(=O)N2C[C@H]3CC[C@@H]2CN(Cc2cscn2)C3)n1,-49.27%,
CCn1cc(S(=O)(=O)N2CCC(C)Sc3ccccc32)cn1 (stereo not drawn),-33.91%,
Cn1ccc(CN2CCC3(CCCN3CC3CC3)CC2)n1.O=C(O)C(F)(F)F.O=C(O)C(F)(F)F,,-89.65%
CC(C)(C)c1nc(CC(=O)NC2CCN(C3CC3)C2)cs1 (stereo not drawn),,99.7%
COc1cccc(CN2CCC(O)(c3ccc(C)cn3)CC2)c1OC,,-256.8%
CN(C)S(=O)(=O)N1CCC(c2n[nH]cc2-c2ccnc(N)c2)C1 (stereo not drawn),,-8.179%
Cc1cc(C(F)(F)F)nn1CC(C)C(=O)Nc1cccnc1 (stereo not drawn),,-4.531%
FC1(F)CCN(Cc2ccncc2)CC12CCN(c1cccnc1)C2.O=C(O)C(F)(F)F.O=C(O)C(F)(F)F.O=C(O)C(F)(F)F (stereo not drawn),,-14.72%
